Pf growth 48h: P. falciparum growth inhibition at 48 hours (one generation); Potency, µM (series often up to 28.7 µM), inactives show top-dose activity change, negative = inhibition, hits mostly inhibitors; hit rate 5.9% among 310,000; P. falciparum luciferase growth in erythrocytes, 48 h; also: potency is read from the fitted curve at half-maximal effect; % is scaled to controls: 0 for no effect and ±100 for the full control effect
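Luminescence readout; reporter = integrated firefly luciferase in P. falciparum. RBC culture at 2% hematocrit, 0.1% parasitemia final, 37 C/5% CO2; decreased signal taken as growth inhibition.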
Shiga toxin inh: inhibitors of Shiga toxin in Vero cells | AID 2315 | inhibition, % at 38.7 µM | Vero cells, Shiga toxin protein synthesis inhibition reporter | hit rate 9.2% among 290,000; in the data active = inhibition mostly above about 28%, no sharp cut-off; inactive = mostly below about 43%; also: 0% is about no effect
CHX counter: affects cycloheximide protein synthesis inhibition readout, counter-screen; hit rate 12% among 300,000; cell reporter, cycloheximide protein synthesis inhibition counterscreen; AID 2314; max response, %; in the data active = max response mostly above about 13%, no sharp cut-off; inactive = mostly below about 14%; also: read at 38.3 µM for the half of the compounds with a filed dose; 0% is about no effect
NS1 inh: influenza NS1 inhibition. hit rate 0.4% among 270,000. Potency, µM (doses to about 46.1 µM), for the others: at the highest dose activity, positive = more growth. AID 2326; calls by dose curve; also: potency is read from the fitted curve at half-maximal effect; actives are rising curves; nearly all actives have a fitted effect of over 50% in size
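In this qHTS, NS1 from influenza A is expressed in budding yeast, where it slows growth. Cells are switched from glucose to 2% galactose medium (pH 6.0, -URA), treated with compound, and growth recovery is read at OD600.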
Pf growth 96h: P. falciparum growth inhibition at 96 hour, primary screen for plastid delayed-death inhibitors. P. falciparum luciferase reporter growth, 96 h. Potency, µM (top dose mostly 28.7 µM), inactives show at the highest dose activity change, negative = inhibition, usual class: inhibitors. hit rate 6.9% among 320,000. AID 504834; also: potency is read from the fitted curve at half-maximal effect; % is scaled to controls: 0 for no effect and ±100 for the full control effect
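Readout is luminescence from an integrated firefly luciferase in P. falciparum. Red cells, 2% hematocrit and 0.05% parasitemia final, were cultured with compound through two parasite generations (96 hours) at 37 C, 5% CO2.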
SARS PLP yeast: inhibitors of SARS-CoV papain-like protease in yeast; S. cerevisiae expressing SARS-CoV PLpro, growth rescue; Potency, µM (titrated, usually from 32.9 µM), inactives show at the highest dose activity, positive = growth rescue, most hits filed as activators; hit rate 0.19% among 330,000; calls by dose curve; also: potency is read from the fitted curve at half-maximal effect; 0% is about no effect; nearly all actives have a fitted effect of over 55% in size
Active calls of the source: *; ? = inconclusive; · = no result shown; [ ] = remark or other dose. Shown are actives, neighbours in structure and some others; about 21% of the full set was active somewhere. Unless noted, calls follow the shape of the dose curve; as a rule, active = well fitted inhibition curve with a large enough effect; inconclusive = small, poorly fitted or top-dose-only effect, or another doubt; inactive = no such curve, though single readings can be large or run the other way.

SMILES | Pf growth 48h | Shiga toxin inh | CHX counter | NS1 inh | Pf growth 96h | SARS PLP yeast
c1ccc(-n2cnnc2SCc2cn3ccccc3n2)cc1 | 37% | 25 | -1 | -6% | ? | ?
CCOC(=O)/C(=C\Nc1ccc(OC(F)(F)F)cc1)Sc1ncc(C(F)(F)F)cc1Cl | 2.1µM* | -25 | -3 | ? | · | -7%
COc1ccc(/C=N/NC(=O)c2nc(-c3ccccc3)n(-c3ccccc3)n2)cc1 | 6% | -7 | -1 | -22% | ? | -22%
COc1cc(CNCC(O)c2ccccc2)ccc1OCc1ccc(Cl)nc1 (stereo not drawn) | · | 30 | 17* | 8% | 3.7µM* | 11%
O=C(c1ccc(Cl)cc1)C1CCN(C(=O)c2ccc(F)cc2)CC1 | -10% | 2 | 1 | -9% | 13µM* | -5%
OCC#CCSc1nnc(-c2cccc3ccccc23)o1 | 11% | · | · | · | 1% | -6%
O=C(Nc1ccc(Br)cc1)Nn1cnnc1 | 103% | 21 | 11* | -8% | 1% | 0%
O=C(O)c1ccc(NC(=O)c2ccccc2NC(=O)c2ccccc2Br)cc1 | 3% | -4 | 0 | 28% | ? | 0%
COc1cc(OC)c2c(-c3ccccc3)cc(=O)oc2c1C(CCN1CCCC1)c1ccc2c(c1)OCO2 (stereo not drawn) | ? | -8 | -7 | -2% | 8.3µM* | -1%
COc1ccc(C2c3sc(=O)[nH]c3SC3C4CCC(C4)C23)cc1OC (stereo not drawn) | ? | 2 | 1 | 20% | 9.3µM* | -36%
CNC(=O)c1cc(S(=O)(=O)Nc2ccc3c(c2)OCO3)ccc1C | 15% | 14 | -1 | 2% | 22% | -1%
COc1ccc(NC(=O)CCC(=O)OCc2ccc([N+](=O)[O-])cc2)cc1 | 33%[5.75 µM] | 6 | -7 | · | ? | 1%
COCCNC(=S)N1CCN(c2nc3ccccc3s2)CC1 | 46% | 93 | 32* | -4% | 18% | 0%
COc1ccc([C@@H]2C[C@H]3CN(c4ccccc4)C(=O)[C@]34CCCN24)c(OC)c1OC | ? | 23 | -2 | 7% | 7% | 0%
O=C(Oc1cc(=O)oc2ccccc12)c1cccnc1Cl | 1% | 14 | 10 | -1% | -5% | 7%
CC(=O)c1ccc(NC(=S)Nc2ccc3cn[nH]c3c2)cc1 | 4% | 48 | 13 | · | 0% | 1%
CCCN1CCN(C(=O)c2cc(COc3ccc(F)cc3F)on2)CC1 | 31% | 29 | 11 | -11% | 0% | 1%
CCOc1ccc(C(=O)n2cnnc2N)cc1 | 2% | 2 | -2 | -4% | 23% | 0%
CC/C(=N\NC(=O)c1c(-c2ccccc2)noc1C)c1ccc(C)o1 | 3% | -9 | -1 | 15% | -18% | 3%
COc1cc(/C=C(\C#N)c2nc3c(s2)CCCC3)ccc1O | 115% | 68* | 50* | -46% | · | -25%
O=c1c2c3c(sc2nc2n1CCC2)CCC3 | 20% | -11 | -3 | ? | 0.33µM* | 4%
Cc1cc(NC(=O)CSc2nc3ccccc3c(=O)n2Cc2ccc(F)cc2)no1 | ? | -5 | -5 | -1% | 12µM* | 2%
Cn1c(=O)c2c(nc(CN3CCN(c4ccccc4)CC3)n2Cc2c(F)cccc2Cl)n(C)c1=O | ? | -3 | 1 | 6% | 5.2µM* | 3%
CC1CCCN(C(=O)CN2C(=O)CSc3ccc(S(=O)(=O)N4CCOCC4)cc32)C1 (stereo not drawn) | -17% | 2 | 8 | 1% | 2% | ?
c1cncc(CNc2nc(-c3cccnc3)nc3ccccc23)c1 | ? | -10 | -4 | -3% | ? | 1%
SMILES | Pf growth 48h | Shiga toxin inh | CHX counter | NS1 inh | Pf growth 96h | SARS PLP yeast
CCc1c(O)cc2n(c1=O)-c1ccc(Cl)cc1C2(C)C | 12µM* | 5 | -1 | -34% | -27% | -43%
Cc1cc(=O)n2[nH]c(-c3ccccc3)cc2n1 | 29% | 66* | 20 | -8% | · | ·
COc1cc2c(C#N)c(N3CCCCC3)nc(N)c2c(N)n1 | -49% | -2 | 17 | -69% | -25% | -9%
Cn1nnc2cc(C(=O)Nc3cccnc3)ccc21 | 29% | 7 | 6 | 1% | · | 1%
CCOc1ccc2oc(C(=O)N(C)CC(=O)Nc3ccc(OCC)c(OCC)c3)c(C)c2c1 | ? | · | · | · | 12µM* | -1%
Cc1ccc(OCC(=O)NC2CCS(=O)(=O)C2)c([N+](=O)[O-])n1 (stereo not drawn) | 7% | · | · | · | -4% | -5%
CC1CCc2nc(/C(C#N)=C/c3cccnc3)sc2C1 (stereo not drawn) | -33% | 145* | 52* | · | 24% | -15%
Cc1ccc(S(=O)(=O)/N=C(/c2ccccc2)N2CCOCC2)c(C)c1 | -41%[1.15 µM] | -5 | -6 | -4% | 5.9µM* | 0%
CC1(C)C(=O)Nc2ccccc2N1C(=O)COc1cc(Cl)ccc1Cl | 12µM* | · | · | · | ? | -2%
COc1cc(NC(=O)c2cccnc2SC)cc(OC)c1OC | 80% | -6 | 2 | · | 13% | 1%
COCCNC(=S)N1CCC(C(=O)c2ccc3c(c2)OCCO3)CC1 | 54% | 74 | 46* | · | -15% | -2%
CCOC(=O)c1cnc2ccc(C)cc2c1NCCO | 13µM* | -6 | -1 | -8% | ? | 4%
C=CCOc1ccc(C2=NOC(C(=O)Nc3ccc4c(c3)OCCO4)C2)cc1OC (stereo not drawn) | -3% | 17 | 13 | -10% | -7% | 1%
c1ccc(-c2nnc3sc(-c4ccncc4)nn23)cc1 | -26% | -16 | -3 | -1% | · | 2%
Nc1cc(Cl)nnc1Cl | 31% | 2 | -1 | 4% | 23% | 1%
Cc1ccc(C(=O)Nc2nn(C)c3cccc(F)c23)cc1 | 62% | 29 | 18* | -5% | 103% | -1%
O=C(CSc1ccc(F)cc1)NCCSc1ccccc1 | 52% | 54 | 16 | · | -14% | -5%
Fc1ccccc1COc1ccc(C(=S)N2CCCC2)cc1 | 0% | 116* | 34* | -9% | ? | -8%
Cc1cccc(C(=O)Nc2ccc(C(=O)Nc3ccc(O)cc3)cc2)c1 | -28% | -8 | -2 | 5% | ? | -1%
Cn1cc(C=O)c2ccccc21 | 51% | -4 | 5 | 3% | 10µM* | -1%
Cc1c(Cl)cccc1NC(=S)NNc1ncc(C(F)(F)F)cc1Cl | · | -12 | -5 | -7% | 9.3µM* | -5%
COc1ccc(S(=O)(=O)N2CCCc3ccccc32)cc1OC | 12µM* | 55* | 33* | -80% | 57% | 1%
